Test results as given in the supplement of paper PMC10849652.
Targets with a hit are over-represented here; the source holds about 7,900 in all. About 0.6% of all pairs of compound and target were hits. Values without a mark were called inactive.

Key:
Assay in all cases: log2 fold change, soluble protein after heating vs DMSO (PISA); higher = thermal stabilisation; K562 cells, 10 uM, 30 min; active = over 0.2 and 3.5 SD of the protein, either way, in both replicates (recomputed)
[1] = compound: Cc1ccc(NC(=O)c2ccc(CN3CC[C@H](N(C)C)C3)c(C(F)(F)F)c2)cc1Nc1nccc(-c2cncnc2)n1 [bafetinib]
Method in brief: (§1)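 K562 cells at 2×10^6 cells/mL were treated with 10 μM compound for 30 min. Aliquots were heated for 3 min across 48°C-58°C, pooled, and extracted in PBS with 0.5% NP-40 at 4°C; soluble protein was the supernatant after 21,000xg for 90 min. Soluble protein was quantified by TMTpro 16plex LC-MS/MS with channel sums equalised, and reported as log2 fold change in thermal stability against DMSO controls, with values from duplicates.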

[2] = compound: Cc1cccc(CC(=O)N2CCc3c2ccc(-c2cn(C)c4ncnc(N)c24)c3F)n1
Method in brief: as §1

[3] = compound: Cc1cn(-c2cc(NC(=O)c3ccc(C)c(Nc4nccc(-c5cccnc5)n4)c3)cc(C(F)(F)F)c2)cn1 [nilotinib]
Method in brief: as §1

[4] = compound: Cc1nc(Nc2n[nH]c3c2CN(C(=O)N[C@H](CN(C)C)c2ccccc2)C3(C)C)c2sccc2n1
Method in brief: as §1

[5] = compound: Cc1nc(Nc2ncc(C(=O)Nc3c(C)cccc3Cl)s2)cc(N2CCN(CCO)CC2)n1 [dasatinib]
Method in brief: as §1

[6] = compound: Cc1ncc(-c2ccnc(Nc3ccc(S(C)(=O)=O)cc3)n2)n1C(C)C
Method in brief: as §1

[7] = compound: Cn1cc(-c2ccc3c(c2)CCN3C(=O)Cc2cccc(C(F)(F)F)c2)c2c(N)ncnc21
Method in brief: as §1

[8] = compound: Cn1cc(-c2ccc3nnc(C(F)(F)c4ccc5ncccc5c4)n3n2)cn1
Method in brief: as §1

[9] = compound: Cn1cncc1[C@@](N)(c1ccc(Cl)cc1)c1ccc2c(c1)c(-c1cccc(Cl)c1)cc(=O)n2C [tipifarnib]
Method in brief: as §1

[10] = compound: FC(F)(F)c1ccc(/C=C/c2nc(COc3ccc(CCCCn4ccnn4)cc3)co2)cc1 [mubritinib]
Method in brief: as §1

Chain of UniProt P03891 (P03891 whole entry, looked up): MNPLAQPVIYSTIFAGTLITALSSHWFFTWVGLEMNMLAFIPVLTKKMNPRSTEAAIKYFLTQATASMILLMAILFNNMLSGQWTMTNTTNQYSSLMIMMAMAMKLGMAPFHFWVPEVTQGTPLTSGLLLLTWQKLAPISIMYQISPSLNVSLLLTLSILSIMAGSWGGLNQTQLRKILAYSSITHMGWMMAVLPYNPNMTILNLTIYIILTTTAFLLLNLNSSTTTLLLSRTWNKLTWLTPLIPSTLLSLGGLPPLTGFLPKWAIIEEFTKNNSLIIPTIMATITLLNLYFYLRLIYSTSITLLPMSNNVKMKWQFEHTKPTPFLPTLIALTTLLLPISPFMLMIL
Chain of UniProt Q9UBD5 (Q9UBD5 whole entry, looked up): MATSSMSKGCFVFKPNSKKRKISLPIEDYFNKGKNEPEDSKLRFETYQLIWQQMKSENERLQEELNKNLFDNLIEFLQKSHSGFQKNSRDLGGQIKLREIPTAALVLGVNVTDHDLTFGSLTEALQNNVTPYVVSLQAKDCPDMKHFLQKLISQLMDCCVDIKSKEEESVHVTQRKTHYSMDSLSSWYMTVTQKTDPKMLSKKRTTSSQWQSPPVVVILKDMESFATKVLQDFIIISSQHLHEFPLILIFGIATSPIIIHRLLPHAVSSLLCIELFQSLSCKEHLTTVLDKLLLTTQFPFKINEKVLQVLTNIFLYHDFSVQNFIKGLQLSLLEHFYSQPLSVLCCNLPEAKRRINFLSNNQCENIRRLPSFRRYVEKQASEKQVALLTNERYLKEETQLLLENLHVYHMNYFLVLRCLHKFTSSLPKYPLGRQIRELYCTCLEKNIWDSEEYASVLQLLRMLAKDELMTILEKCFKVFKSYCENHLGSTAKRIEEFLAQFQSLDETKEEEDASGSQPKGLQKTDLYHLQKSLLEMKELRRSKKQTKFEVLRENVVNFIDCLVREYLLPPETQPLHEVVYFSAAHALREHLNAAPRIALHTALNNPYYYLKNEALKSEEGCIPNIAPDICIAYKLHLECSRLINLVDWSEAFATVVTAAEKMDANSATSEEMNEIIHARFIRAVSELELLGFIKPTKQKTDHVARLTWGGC
Chain of UniProt Q13153 (Q13153 whole entry, looked up): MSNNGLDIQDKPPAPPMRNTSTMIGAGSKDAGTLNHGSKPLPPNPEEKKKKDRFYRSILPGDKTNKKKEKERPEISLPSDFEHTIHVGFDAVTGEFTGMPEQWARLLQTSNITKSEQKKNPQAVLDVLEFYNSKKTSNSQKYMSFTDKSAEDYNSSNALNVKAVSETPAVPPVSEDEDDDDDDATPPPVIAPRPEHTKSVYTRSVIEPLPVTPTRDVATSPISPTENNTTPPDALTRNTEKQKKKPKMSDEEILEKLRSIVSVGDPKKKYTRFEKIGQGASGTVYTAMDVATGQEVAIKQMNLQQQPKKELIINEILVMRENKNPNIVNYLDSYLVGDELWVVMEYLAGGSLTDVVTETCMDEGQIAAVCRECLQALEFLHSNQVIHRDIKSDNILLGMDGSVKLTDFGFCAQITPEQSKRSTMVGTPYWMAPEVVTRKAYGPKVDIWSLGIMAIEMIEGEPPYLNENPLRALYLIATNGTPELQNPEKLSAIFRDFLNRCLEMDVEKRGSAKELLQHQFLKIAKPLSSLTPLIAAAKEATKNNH
Chain of UniProt Q69YL0 (Q69YL0 whole entry, looked up): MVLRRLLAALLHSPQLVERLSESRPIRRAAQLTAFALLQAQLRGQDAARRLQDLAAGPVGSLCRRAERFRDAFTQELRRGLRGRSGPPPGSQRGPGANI
Chain of UniProt Q15102 (Q15102 whole entry, looked up): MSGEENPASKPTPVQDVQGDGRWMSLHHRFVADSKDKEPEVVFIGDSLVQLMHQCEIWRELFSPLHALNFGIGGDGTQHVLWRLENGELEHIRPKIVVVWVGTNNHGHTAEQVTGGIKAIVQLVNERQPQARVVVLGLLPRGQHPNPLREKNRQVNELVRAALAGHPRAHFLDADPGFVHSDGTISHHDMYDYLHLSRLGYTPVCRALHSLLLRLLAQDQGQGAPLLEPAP
Chain of UniProt O00567 (O00567 whole entry, looked up): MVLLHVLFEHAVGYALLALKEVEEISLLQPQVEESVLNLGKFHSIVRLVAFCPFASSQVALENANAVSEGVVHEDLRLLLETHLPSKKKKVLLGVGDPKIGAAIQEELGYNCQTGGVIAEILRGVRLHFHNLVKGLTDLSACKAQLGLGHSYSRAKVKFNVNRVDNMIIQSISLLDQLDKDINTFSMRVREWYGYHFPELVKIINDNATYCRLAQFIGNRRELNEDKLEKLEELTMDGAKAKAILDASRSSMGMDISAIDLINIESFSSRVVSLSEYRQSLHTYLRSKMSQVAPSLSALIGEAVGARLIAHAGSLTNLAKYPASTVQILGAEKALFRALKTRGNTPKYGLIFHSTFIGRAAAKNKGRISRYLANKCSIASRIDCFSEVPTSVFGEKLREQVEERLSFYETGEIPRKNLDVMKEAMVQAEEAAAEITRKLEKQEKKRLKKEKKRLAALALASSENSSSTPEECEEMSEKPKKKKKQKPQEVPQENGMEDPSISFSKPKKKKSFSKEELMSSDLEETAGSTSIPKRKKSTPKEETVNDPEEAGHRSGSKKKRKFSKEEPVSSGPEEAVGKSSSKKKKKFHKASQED
Chain of UniProt Q7Z3U7 (Q7Z3U7 whole entry, looked up): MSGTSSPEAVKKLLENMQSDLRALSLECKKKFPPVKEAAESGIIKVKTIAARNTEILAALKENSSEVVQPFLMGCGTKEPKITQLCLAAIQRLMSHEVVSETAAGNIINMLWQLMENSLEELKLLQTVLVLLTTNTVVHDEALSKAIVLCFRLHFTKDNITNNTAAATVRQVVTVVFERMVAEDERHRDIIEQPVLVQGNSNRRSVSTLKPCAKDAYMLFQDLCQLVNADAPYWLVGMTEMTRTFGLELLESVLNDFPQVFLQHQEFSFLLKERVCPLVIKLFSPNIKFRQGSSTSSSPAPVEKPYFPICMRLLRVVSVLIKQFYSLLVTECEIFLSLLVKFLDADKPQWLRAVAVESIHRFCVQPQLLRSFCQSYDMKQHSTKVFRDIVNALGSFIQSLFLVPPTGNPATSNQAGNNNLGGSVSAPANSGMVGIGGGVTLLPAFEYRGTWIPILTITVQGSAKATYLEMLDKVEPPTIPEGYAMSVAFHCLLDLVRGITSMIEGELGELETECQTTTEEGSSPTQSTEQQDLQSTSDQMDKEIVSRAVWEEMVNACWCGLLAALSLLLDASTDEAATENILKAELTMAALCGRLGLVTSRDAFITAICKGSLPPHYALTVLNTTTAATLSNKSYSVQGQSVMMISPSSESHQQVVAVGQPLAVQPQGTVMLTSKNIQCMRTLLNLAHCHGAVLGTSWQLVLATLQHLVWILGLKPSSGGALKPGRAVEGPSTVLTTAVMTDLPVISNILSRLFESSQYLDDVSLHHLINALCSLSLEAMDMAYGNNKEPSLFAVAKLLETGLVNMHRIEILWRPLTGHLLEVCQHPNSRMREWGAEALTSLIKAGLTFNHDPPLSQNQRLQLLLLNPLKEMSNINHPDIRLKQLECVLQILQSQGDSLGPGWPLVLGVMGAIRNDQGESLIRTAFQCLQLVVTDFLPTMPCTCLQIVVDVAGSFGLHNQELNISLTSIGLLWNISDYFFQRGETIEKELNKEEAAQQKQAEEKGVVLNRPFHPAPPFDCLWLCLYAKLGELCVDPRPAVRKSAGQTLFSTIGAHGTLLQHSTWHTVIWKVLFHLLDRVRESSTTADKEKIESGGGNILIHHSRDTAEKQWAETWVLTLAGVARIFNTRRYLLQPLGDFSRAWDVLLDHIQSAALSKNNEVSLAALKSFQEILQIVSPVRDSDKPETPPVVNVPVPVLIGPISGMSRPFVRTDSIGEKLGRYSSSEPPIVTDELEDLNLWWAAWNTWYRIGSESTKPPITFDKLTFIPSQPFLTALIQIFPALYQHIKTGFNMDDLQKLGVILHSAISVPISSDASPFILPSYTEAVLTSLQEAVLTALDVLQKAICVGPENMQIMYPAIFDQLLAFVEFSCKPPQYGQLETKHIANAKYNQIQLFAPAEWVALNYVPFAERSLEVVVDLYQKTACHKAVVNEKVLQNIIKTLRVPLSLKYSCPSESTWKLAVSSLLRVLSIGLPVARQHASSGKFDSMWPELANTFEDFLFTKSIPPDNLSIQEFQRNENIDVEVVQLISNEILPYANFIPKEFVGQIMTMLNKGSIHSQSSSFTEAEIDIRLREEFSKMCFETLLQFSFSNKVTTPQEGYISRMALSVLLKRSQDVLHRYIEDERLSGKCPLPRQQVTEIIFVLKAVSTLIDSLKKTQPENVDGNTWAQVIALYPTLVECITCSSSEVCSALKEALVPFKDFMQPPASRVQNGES
Chain of UniProt Q9Y605 (Q9Y605 whole entry, looked up): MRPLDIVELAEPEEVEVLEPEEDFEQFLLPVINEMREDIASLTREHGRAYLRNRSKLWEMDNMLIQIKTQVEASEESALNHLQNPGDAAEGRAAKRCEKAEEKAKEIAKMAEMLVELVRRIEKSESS
Chain of UniProt Q9NRP0 (Q9NRP0 whole entry, looked up): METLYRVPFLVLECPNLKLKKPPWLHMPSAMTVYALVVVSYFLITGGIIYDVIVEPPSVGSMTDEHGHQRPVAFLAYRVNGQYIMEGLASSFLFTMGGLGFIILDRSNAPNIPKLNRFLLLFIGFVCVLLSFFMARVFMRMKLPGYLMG
Chain of UniProt Q13952 (Q13952 whole entry, looked up): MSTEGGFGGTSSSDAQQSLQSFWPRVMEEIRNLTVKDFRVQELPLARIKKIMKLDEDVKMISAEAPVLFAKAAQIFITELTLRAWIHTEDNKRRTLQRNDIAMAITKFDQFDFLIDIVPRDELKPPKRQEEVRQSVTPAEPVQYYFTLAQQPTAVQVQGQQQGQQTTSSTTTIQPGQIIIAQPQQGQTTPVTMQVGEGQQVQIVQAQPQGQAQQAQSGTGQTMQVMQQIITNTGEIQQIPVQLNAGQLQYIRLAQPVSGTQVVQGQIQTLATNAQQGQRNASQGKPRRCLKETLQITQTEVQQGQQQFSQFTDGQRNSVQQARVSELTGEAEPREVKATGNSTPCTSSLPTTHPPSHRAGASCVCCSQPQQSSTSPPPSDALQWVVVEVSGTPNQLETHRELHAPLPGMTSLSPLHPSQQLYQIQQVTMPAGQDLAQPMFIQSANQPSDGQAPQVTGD

Row | Target | log2 fold change [1] | log2 fold change [2] | log2 fold change [3] | log2 fold change [4] | log2 fold change [5] | log2 fold change [6] | log2 fold change [7] | log2 fold change [8] | log2 fold change [9] | log2 fold change [10]
1 | MRPS18B (UniProt Q9Y676) | 0.125 | 0.055 | -0.154 | 0.098 | -0.024 | -0.342 | 0.005 | 0.081 | -0.059 | 0.172
2 | ORC3 isoform 2 (UniProt Q9UBD5) | -0.032 | 0.099 | -0.262 | -0.254 | -0.298 | -0.118 | 0.067 | 0.109 | 0.086 | 0.029
3 | NEMP1 (UniProt O14524) | -0.147 | 0.065 | -0.186 | 0.004 | -0.009 | 0.003 | -0.007 | -0.025 | 0 | 0.036
4 | NUP205 (UniProt Q92621) | -0.052 | 0 | -0.042 | -0.025 | -0.133 | -0.004 | -0.005 | -0.052 | -0.072 | 0.017
5 | OPA1 isoform 2 (UniProt O60313) | -0.022 | 0.069 | -0.039 | -0.025 | -0.169 | -0.004 | 0.054 | -0.031 | -0.12 | 0.062
6 | NCOR1 (UniProt O75376) | -0.009 | -0.056 | 0.182 | -0.046 | -0.091 | 0.058 | 0.041 | -0.049 | 0.103 | 0.041
7 | NKAP (UniProt Q8N5F7) | -0.016 | -0.081 | 0.059 | -0.792 (active) | 0.086 | 0.015 | -0.033 | -0.253 | -0.138 | -0.169
8 | PAK1 isoform 2 (UniProt Q13153) | -0.017 | 0.04 | 0.03 | 0.036 | -0.025 | -0.027 | 0.041 | 0.035 | -0.004 | 0.015
9 | NFE2 (UniProt Q16621) | -0.048 | -0.13 | -0.063 | -0.068 | -0.016 | -0.071 | -0.051 | -0.08 | -0.066 | 0.026
10 | MRPS6 (UniProt P82932) | 0.062 | 0.159 | -0.146 | 0.062 | -0.02 | -0.009 | 0.007 | 0.148 | -0.106 | 0.112
11 | OSTC (UniProt Q9NRP0) | -0.137 | 0.027 | -0.047 | -0.013 | -0.059 | -0.029 | 0.057 | 0.069 | -0.013 | 0.044
12 | NFYB (UniProt P25208) | -0.086 | -0.006 | 0.074 | -0.067 | 0.124 | 0.034 | -0.012 | -0.06 | -0.019 | 0.127
13 | MND1 (UniProt Q9BWT6) | -0.168 | 0.042 | 0.032 | 0.003 | -0.037 | -0.015 | -0.056 | -0.132 | 0.04 | 0.043
14 | MRPL34 (UniProt Q9BQ48) | 0.176 | 0.035 | -0.083 | 0.248 | 0.065 | -0.064 | -0.142 | -0.048 | 0.058 | 0.032
15 | MRPL50 (UniProt Q8N5N7) | -0.079 | -0.035 | 0.008 | 0.114 | 0.183 | -0.064 | 0.022 | 0.117 | -0.163 | -0.039
16 | NSDHL (UniProt Q15738) | 0.006 | 0.014 | 0.033 | -0.021 | 0.054 | 0.001 | 0.11 | 0.133 | 0.029 | 0.164
17 | MON2 isoform 5 (UniProt Q7Z3U7) | -0.001 | 0.026 | -0.053 | -0.012 | -0.132 | 0.082 | 0.008 | 0.006 | -0.071 | -0.03
18 | NCBP2AS2 (UniProt Q69YL0) | -0.504 (active) | -0.018 | 0 | 0.045 | -0.021 | 0.031 | 0.002 | 0.021 | -0.001 | 0.006
19 | MON1B (UniProt Q7L1V2) | -0.071 | 0.004 | 0.025 | 0.015 | -0.099 | -0.048 | 0.038 | 0.012 | -0.011 | 0.065
20 | NDUFS4 (UniProt O43181) | -0.083 | 0.017 | 0.039 | 0.015 | 0.087 | -0.047 | 0.025 | -0.049 | 0.202 | 0.058
21 | PAFAH1B3 (UniProt Q15102) | 0.003 | 0.058 | 0.008 | -0.031 | -0.065 | -0.011 | 0.192 | 0.039 | -0.163 | 0.075
22 | MT-ND2 (UniProt P03891) | 0 | -0.173 | -0.006 | 0.018 | -0.459 (active) | -0.171 | 0.279 | 0.11 | 0.383 | -0.01
23 | MRFAP1 (UniProt Q9Y605) | -0.045 | -0.08 | -0.174 | -0.064 | -0.054 | 0.051 | -0.024 | 0.011 | -0.261 | -0.075
24 | NDUFB7 (UniProt P17568) | 0 | 0.164 | -0.029 | 0.057 | 0.022 | -0.053 | 0.043 | 0.01 | -0.029 | -0.007
25 | MRPS25 (UniProt P82663) | 0.125 | 0.158 | -0.144 | -0.043 | -0.105 | 0.044 | 0.037 | 0 | -0.077 | 0.069
26 | NOSIP (UniProt Q9Y314) | 0.085 | 0.066 | -0.11 | -0.277 | -0.229 | 0.247 | -0.063 | -0.111 | -0.128 | -0.098
27 | NOP56 (UniProt O00567) | 0.225 | -0.099 | 0.098 | -0.018 | 0.204 | -0.026 | -0.371 | -0.18 | 0.201 | -0.164
28 | NFYC (UniProt Q13952) | -0.017 | -0.041 | -0.024 | -0.021 | 0.032 | -0.008 | 0.014 | 0.048 | 0.038 | 0.066
29 | NDUFA12 (UniProt Q9UI09) | 0 | 0.089 | -0.158 | -0.031 | -0.107 | 0.029 | 0.109 | 0.062 | -0.007 | 0.326 (active)
